Measurements published in the OligoGym collection.
Also: reference of the scale not given here.

Each sequence was assayed against FIZ1 (assay: pooled miR-30 sensor sort-seq; sequence = guide strand). Details: shRNA.
For TGAAGCTGTGCTTGAAACCCTT, the sensor-assay potency score (higher = more potent) was -0.439.
In the case of TGGTTGGCTAGGTTGAAGCTGT, the sensor-assay potency score (higher = more potent) is reported as -0.915.
TTGAAGTCGCGCTCGCAGCGCG gave a sensor-assay potency score (higher = more potent) of -0.792.
TCTCGCACTCGGAGCAGCCGAA showed a sensor-assay potency score (higher = more potent) of -1.41.
Sequence TTTCTCACCAGTGTGGACGACC has a sensor-assay potency score (higher = more potent) of -0.391.
TTGAAGGGCTTCACGTCGGTGT showed a sensor-assay potency score (higher = more potent) of 0.144.
TGAGCGGAACAGCTTCTCGCAC gave a sensor-assay potency score (higher = more potent) of -1.25.
In the case of TTGAGGTAGCACTCGTGGCGGA, the sensor-assay potency score (higher = more potent) is reported as -0.466.
TAGATCAGTCCATTCTACTGGG gave a sensor-assay potency score (higher = more potent) of 0.523.
For TTCTCGCACTCGGAGCAGCCGA, the sensor-assay potency score (higher = more potent) was -1.7.
TGGTACAGGGTGTCTTCCGAGG gave a sensor-assay potency score (higher = more potent) of -1.47.

Each sequence was assayed against FKBP10 in the same assay as above. Details: shRNA.
For TCGTCGACTGTGATCTTGCCGT, the sensor-assay potency score (higher = more potent) was -0.799.
For TTGAAGATTAGCACGGCAGAGC, the sensor-assay potency score (higher = more potent) was -0.871.
Work on TAGCTGGACAGCGTCCTTCGGG yielded a sensor-assay potency score (higher = more potent) of -1.26.
With TAATCTTCCTTCTCTCTCCAGG the sensor-assay potency score (higher = more potent) was -0.239.
In the case of ATAGCTTGAATCAAACTTCTTG, the sensor-assay potency score (higher = more potent) is reported as 0.371.
TCAAACAGCAGCACAGCACTGC was tested, and the sensor-assay potency score (higher = more potent) was 0.521.
Sequence TATGGTTTTCTCAGGGTCCTGC has a sensor-assay potency score (higher = more potent) of 0.0683.
For TAGCTGGTGTCGAAGAAGGTGC, the sensor-assay potency score (higher = more potent) was -0.841.
TAGCTTGAATCAAACTTCTTGC showed a sensor-assay potency score (higher = more potent) of 0.0257.
For TTGAATCAAACTTCTTGCCATC, the sensor-assay potency score (higher = more potent) was -0.96.
TTCCTTGTTCCACACATCCAGC gave a sensor-assay potency score (higher = more potent) of -1.14.
TTGATCAGCCAACCAGAGCCGA was tested, and the sensor-assay potency score (higher = more potent) was -0.877.
